Screening data: PubChem BioAssay, National Center for Advancing Translational Sciences (NCATS)
PNC inhibitor: High Content Assay for Compounds that inhibit the Assembly of the Perinucleolar Compartment | PC3M PTB-GFP, PNC prevalence imaging, 16 h; hits give low values | activity change (PNC), negative = inhibition, % at 10 µM | 140,000 compounds, 3.1% hits | AID 2417, 2010;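 active = readout at or below -70, meaning at least 70% loss of cells showing the perinucleolar compartment, a nuclear body marking cancer cells; inconclusive = readout between -30 and a set limit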
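Read-out is percentage of cells bearing a perinucleolar compartment, from automated 20x imaging of fixed, Hoechst-stained PC3M PTB-GFP cells. Cells were seeded 4 h, then exposed 16 h to compound (23 nl of library stock) in duplicate plates.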
HTT cytoprotect: qHTS Multiplex Assay to Identify Dual Action Probes in a Cell Model of Huntington: Cytoprotection (ATP); Potency, µM (titrated, usually from 56.4 µM), most hits filed as activators; PC12 HTT-Q103 induced, cytoprotection, ATP luminescence, 40 h; AID 1471, 2008; 230,000 compounds, 0.14% hits; active = well fitted curve in the direction sought with a large enough effect; inconclusive = small, poorly fitted or top-dose-only effect, or another doubt; inactive = no such curve, though single readings can be large; an effect the other way counts as inactive or inconclusive; note: nearly all actives have a fitted effect of over 45% in size
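Rat PC12, Q103 Htt exon1-GFP fusion, ecdysone promoter; tebufenozide inducer 100 nM final; compound titration; qHTS, 1500 cells/well; ATPlite luminescent read.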
ALDH1A1 block: qHTS Assay for Inhibitors of Aldehyde Dehydrogenase 1 (ALDH1A1); Aldehyde dehydrogenase 1A1 (Homo sapiens), P00352; Purified ALDH1A1, NADH fluorescence, propionaldehyde substrate; Potency, µM (titrated, usually from 75.3 µM), usual class: inhibitors; 220,000 compounds, 7.3% hits; AID 1030, 2008
RGS12 GoLoco inh: qHTS Assay for Inhibitors of RGS12 GoLoco Motif Activity (Red Fluorophore); Guanine nucleotide-binding protein G(i) subunit alpha-1 (Homo sapiens), P63096; Gai1:RGS12 GoLoco peptide FP, rhodamine, 10 min; Potency, µM (series often up to 61.6 µM), most hits filed as inhibitors; 230,000 compounds, 0.44% hits; active = well fitted inhibition curve with a large enough effect, not every such curve was filed as active; inactive = no such curve, though single readings can be large or run the other way; note: nearly all actives have a fitted effect of over 30% in size
Target sequence (P63096 whole entry, looked up): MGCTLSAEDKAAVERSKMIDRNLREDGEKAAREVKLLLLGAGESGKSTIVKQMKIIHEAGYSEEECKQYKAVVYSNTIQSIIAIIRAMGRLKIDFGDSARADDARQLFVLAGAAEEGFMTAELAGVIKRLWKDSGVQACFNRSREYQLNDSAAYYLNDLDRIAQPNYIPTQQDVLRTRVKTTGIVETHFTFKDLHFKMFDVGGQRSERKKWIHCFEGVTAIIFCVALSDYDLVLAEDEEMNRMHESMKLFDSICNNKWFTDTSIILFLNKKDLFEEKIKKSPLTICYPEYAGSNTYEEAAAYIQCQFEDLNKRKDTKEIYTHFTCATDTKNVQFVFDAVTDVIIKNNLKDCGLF
HttQ103 aggreg: qHTS Multiplex Assay to Identify Dual Action Probes in a Cell Model of Huntington: Aggregate Formation (GFP). Potency, µM (doses to about 46.1 µM), actives largely listed as inhibitors. 220,000 compounds, 1.1% hits. PC12 HttQ103-GFP aggregates, Acumen cytometry, 40 h. AID 1688, 2009; active = well fitted curve in the direction sought with a large enough effect; inconclusive = small, poorly fitted or top-dose-only effect, or another doubt; inactive = no such curve, though single readings can be large; an effect the other way counts as inactive or inconclusive; note: nearly all actives have a fitted effect of over 60% in size
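Aggregate formation scored by laser-scanning cytometer (488 excitation, 500–530 emission) in lysed PC12 cells expressing Q103-GFP after 100 nM tebufenozide induction; library tested in dose series, with ATPLite reagent added in the multiplex.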
HPGD block: qHTS Assay for Inhibitors of HPGD (15-Hydroxyprostaglandin Dehydrogenase). 15-hydroxyprostaglandin dehydrogenase [NAD(+)] (Homo sapiens), P15428. purified HPGD, NADH fluorescence kinetic, PGE2 substrate. Potency, µM, actives largely listed as inhibitors. 150,000 compounds, 4.3% hits. AID 894, 2007
Target sequence (P15428 whole entry, looked up): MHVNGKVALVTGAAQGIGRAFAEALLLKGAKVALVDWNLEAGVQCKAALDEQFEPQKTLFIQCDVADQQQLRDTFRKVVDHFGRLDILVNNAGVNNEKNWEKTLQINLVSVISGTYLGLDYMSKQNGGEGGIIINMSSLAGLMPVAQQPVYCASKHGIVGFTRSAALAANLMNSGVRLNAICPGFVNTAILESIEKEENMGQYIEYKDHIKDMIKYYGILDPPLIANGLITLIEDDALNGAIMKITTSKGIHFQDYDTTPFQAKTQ
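NADH formation kinetics: reaction with 30 uM PGE2 and 1 mM NAD+ (final), 20 nM enzyme, Tris-HCl pH 8 with Tween 20, after 15 min compound preincubation at room temperature. Fluorescence change, last versus first of five reads.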
Numbers stand for hits; n = inactive; u = inconclusive; x = no result shown; [ ] = remark or other dose. A selection: hits, their analogues and other compounds. The true share with any hit is near 11%. Unless noted, calls come from the whole dose curve; as a rule, active = well fitted inhibition curve with a large enough effect (not every such curve was filed as active); inconclusive = small, poorly fitted or top-dose-only effect, or another doubt; inactive = no such curve, though single readings can be large or run the other way.

SMILES	PNC inhibitor	HTT cytoprotect	ALDH1A1 block	RGS12 GoLoco inh	HttQ103 aggreg	HPGD block
Nc1cc(S(=O)(=O)C(F)(F)F)ccc1C(=O)O	-126.5	u	n	n	n	n
O=S(=O)(NC1CCCC1)c1ccc(S(=O)(=O)N(Cc2cccs2)CC2CCCO2)cc1 (stereo not given)	n	n[10 µM]	25µM	n	u	n
Cc1cccc2c1N(CCOc1ccc(C(C)(C)C)cc1)C(=O)C2=O	n	n[10 µM]	0.501µM	n	n	n
O=[N+]([O-])c1ccc(N2CCC(=NOCc3ccc(Cl)cc3)CC2)cc1	n	n	12.6µM	n	n	n
CC(=O)Nc1cccc(NC(=O)c2ccc([N+](=O)[O-])cc2Cl)c1	n	x	n	n	n	n
CC1CCCN(C(=O)C2CCN(CC(C)c3ccccc3)CC2)C1 (stereo not given)	n	n[10 µM]	u	n	n	22µM
CC1(C)NC(=O)N(CCCCOc2ccc3ccccc3c2Cl)C1=O	n	n	18µM	n	n	n
O=C(NCCO)c1cccc2c1C(=O)c1ccccc1-2	u	x	20µM	n	u	n
CCOC(=O)c1c(NC(=O)c2cc(C3CC3)on2)sc(C(C)=O)c1C	x	n	x	x	x	x
CC(NC(=O)CSc1nnc(-c2cc3cc(Cl)ccc3o2)n1C)c1ccccc1 (stereo not given)	-119	n[10 µM]	n	n	n	n
Cc1ccc(S(=O)(=O)Cn2nnnc2C(CC(C)C)N2CCN(c3ccc(F)cc3)CC2)cc1 (stereo not given)	-114.9	n	n	n	n	n
Cc1ccc2c(c1C)OC(=O)CC2(C)C	n	x	u	n	n	u
CCOc1ccc(C(=O)NC(=S)Nc2ccc(NC(=O)CC)cc2)cc1[N+](=O)[O-]	u	n[0.074 µM]	u	n	n	n
COc1cccc(N/C(SCc2ccccc2Cl)=C(/C#N)C(=O)NCc2cccs2)c1	-125	n[10 µM]	n	n	n	n
COc1ccc(CNC(=S)Nc2ccc(-c3ccccc3)cc2)cc1	x	n	n	n	n	x
Cc1ccc(C(=O)Nc2nnc(-c3ccco3)o2)cc1	n	n[10 µM]	n	n	n	n
O=C(O)Cc1sc(NCc2ccco2)nc1-c1ccccc1	x	n[10 µM]	3.5µM	n	n[9.22 µM]	x
O=C(/C=C/c1ccco1)Nc1cccnc1Cl	x	n[10 µM]	x	n	n[9.22 µM]	x
O=C(CSc1nc2ccccc2s1)N1CCN(C(=O)c2ccco2)CC1	n	n[10 µM]	14µM	n	n	n
O=C1CN(C(=O)CNCc2ccc(Cl)cc2)c2ccccc2N1	x	n[10 µM]	13µM	n	n[9.22 µM]	x
CC(C)(C)c1ccc(S(=O)(=O)NCc2ccc(C(=O)N3CCCC3)cc2)cc1	n	n[10 µM]	3.98µM	n	n	u
Cc1ccc(NC(=O)CN2C(=O)S/C(=C\c3ccc(-c4cccc(C(=O)O)c4C)o3)C2=O)cc1C	x	x	n	n	n	x
COc1ccc2[nH]cc(C(O)CN3CCN(c4ccccc4)CC3)c2c1 (stereo not given)	n	n[0.074 µM]	n	x	u	x
CCOc1ccc(NS(=O)(=O)c2cnc(Cl)c(Cl)c2)cc1	u	n[10 µM]	u	n	n	n
N/C(Cn1cncn1)=N\NC(=O)C(=O)Nc1cccc(C(F)(F)F)c1	x	n[10 µM]	n	n	n	x
SMILES	PNC inhibitor	HTT cytoprotect	ALDH1A1 block	RGS12 GoLoco inh	HttQ103 aggreg	HPGD block
COc1ccc(-c2csc(N3CCN(C(=O)c4ccco4)CC3)n2)cc1	n	n	28µM	n	u	n
C=CCc1cccc(CNc2ccc(Br)cc2)c1O	x	n[10 µM]	n	n	n[9.22 µM]	x
CC1Cc2ccccc2N1C(=O)c1ccc(N2CCCC2)c([N+](=O)[O-])c1 (stereo not given)	n	n[1.9 µM]	12.6µM	n	n	n
C/C(O)=C(\C#N)c1nnc2n1CCCCC2	n	n	u	n	n	n
CCOC(=O)c1cc2sccc2n1CC(=O)N1CCCc2ccccc21	n	n	n	n	n	n
O=C(/C=C/c1ccc([N+](=O)[O-])cc1)Nc1ncc([N+](=O)[O-])s1	x	n	u	n	u	x
COc1ccc(CNC(=O)CN(C(=O)Cn2nnc(-c3ccccc3F)n2)c2ccc(C)cc2)cc1	x	n[10 µM]	8.9µM	n	n[9.22 µM]	x
CN(Cc1nc(-c2ccccn2)no1)S(=O)(=O)c1ccc(Cl)cc1	u	n	u	n	n	25.1µM
CCC(C)NC(=O)CSc1nnc(-c2c[nH]c3ccccc23)o1 (stereo not given)	x	n	n	n	n	x
COc1cc(SC#N)ccc1N=Cc1c(C)[nH]n(-c2ccc(C)cc2C)c1=O	n	u	0.71µM	n	u	8.9µM
CCOC(=O)C1=C2NC(=O)c3ccccc3N2C(=O)C1	x	u	25.1µM	n	n	x
O=C(CSc1nc2ccccc2o1)c1cc2ccccc2oc1=O	n	n[10 µM]	n	n	n	n
Cc1ccc(S(=O)(=O)NNc2ccccc2)cc1	n	n[10 µM]	5.6µM	n	n	5µM
Cc1cnc(NC(=O)c2ccc(OCC3CCCO3)cc2)s1 (stereo not given)	x	n	u	n	n	x
O=C(NCc1ccco1)c1cccc2c1C(=O)N(C1CCCCC1)C2	-100.0	n[10 µM]	n	n	n	n
CCc1oc2ccccc2c1C(=O)CCN1CCCCC1	n	n[10 µM]	0.112µM	n	n	28.2µM
O=C(COC(=O)c1ccc(Br)o1)Nc1nc2c(F)c(F)c(F)cc2s1	x	n[10 µM]	22µM	n	n[9.22 µM]	x
CC1CN(c2nc3ccccn3c(=O)c2/C=C(\C#N)C(=O)N2CCOCC2)CC(C)O1 (stereo not given)	x	n[10 µM]	x	n	n[9.22 µM]	x
CCCCn1c(SCC(=O)c2ccc(OC)cc2OC)nc2cc(S(N)(=O)=O)ccc21	u	n[0.074 µM]	7.1µM	n	n	n
O=C(C1=C[C@@H](c2ccc(Br)cc2)C[C@@H](OCc2ccc(CO)cc2)O1)N1CCN(Cc2ccc3c(c2)OCO3)CC1	x	n[10 µM]	n	n	n[9.22 µM]	x
c1ccc(CN2CCC3(CC2)SSC2(CCN(Cc4ccccc4)CC2)SS3)cc1	x	n[10 µM]	n[13.5 µM]	n[14.2 µM]	x	n
CCOC(=O)c1[nH]nc(-c2c(O)cc(C)cc2O)c1-c1csc(C)n1	n	n[10 µM]	n	n	n[9.22 µM]	n
COC(=O)c1c(CSc2ccc(C)c(C)c2)noc1C(=O)NCc1ccc(OC)cc1	n	n	u	n	n	7.1µM
CCCOc1ccc(NC(=O)C2CC(=O)N(C(C)C)C2)cc1 (stereo not given)	n	n[10 µM]	n	x	n	x
COc1ccc(NC2=C(Cl)C(=O)N(CCc3ccccc3)C2=O)c(OC)c1	n	n[10 µM]	u	n	u	16µM
